The values below come from PubChem BioAssay (NCATS).

Experiment [1] deals with Lysosomal acid glucosylceramidase (Homo sapiens) (UniProt P04062). Kind of experiment: Glucocerebrosidase-p2 (AID 348; in the data active = potency below about 10 µM; also: potency is read from the fitted curve at half-maximal effect). Conditions: purified GBA, blue fluorogenic substrate, 40 min. An outline of the steps:
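Compounds titrated from 0.6 nM upwards against 0.2 nM enzyme in pH 5.9 citric acid/KH2PO4, taurocholate, tween-20; blue fluorogenic substrate 80 uM, 40 min room temperature, stopped and read Ex 365/Em 440 for AC50.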

Experiment [2] is described as follows: AP1 Signaling Pathway (AID 357).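 Also: ME-180 reporter cells stimulated with EGF at its EC50 level; % is scaled to controls: 0 for no effect and ±100 for the full control effect.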 To be noted: ME-180 AP-1-bla reporter, EGF-induced, beta-lactamase ratio, 5 h; at 7.69 µM (top of the series) unless noted. An outline of the steps: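 Titration-series screen for positive or negative modulators of EC50 EGF-induced signaling in ME-180 cells carrying an AP-1-driven beta-lactamase reporter. After 5 hours at 37 degrees Celsius, CCF4 460nm/530nm emission ratio gave %Activity; AC50 values derived.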

Experiment [3] has as its target Cytochrome P450 1A2 (Homo sapiens) (UniProt P05177). Kind of experiment: p450-cyp1a2 (AID 410; calls by dose curve; also: potency is read from the fitted curve at half-maximal effect;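 as to activity change, negative = inhibition: -100% = full effect of reference inhibitor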). Conditions: recombinant CYP1A2, luciferin-ME demethylation, luminescence; series mostly up to 57 µM. An outline of the steps:
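Luminescent readout of luciferin formed from Luciferin-ME by human CYP1A2; data normalized against complete inhibition by 57 uM furafylline. Enzyme 20nM, substrate 100uM at Km, 100mM KPO4 buffer, 60 min reaction at room temperature.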

A short description of experiment [4]: NFAT Signaling Pathway (AID 444).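 Also: carbachol stimulus at about its EC50 of 1 µM final; % is scaled to controls: 0 for no effect and ±100 for the full control effect.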 Conditions: Jurkat NFAT-bla M1, carbachol, beta-lactamase ratio, 5 h; at 7.69 µM (top of the series) unless noted. An outline of the steps:
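Jurkat cells with NFAT-driven β-lactamase reporter and co-expressed M1 receptor, stimulated with carbachol (final 1 uM, ~EC50), compound titration, 5 h at 37 °C. CCF4 loaded 1 h at RT; 460/530 nm ratio gave %activity and AC50.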

In experiment [5] the target is Glucocorticoid receptor (Homo sapiens) (UniProt P04150). Kind of experiment: GR-GFP Redistribution (AID 450;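 active = compounds whose dose series gives a full or clear partial fitted curve of increased nuclear translocation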; also: potency is read from the fitted curve at half-maximal effect). To be noted: U2OS GR-GFP nuclear translocation, laser cytometry, 2 h.
Experiment [6] has the same target. Kind of experiment: GR-EFC Redistribution (AID 451; calls by dose curve; also: potency is read from the fitted curve at half-maximal effect). To be noted: CHO-K1 GR-EFC translocation, beta-gal luminescence, 2 h. An outline of the steps: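 CHO-K1 cells expressing nuclear EA and GR-ED fragments of b-gal; compounds titrated up to 46 uM final, 2 h at 37 C. GR nuclear translocation read as complemented b-gal luminescence after 1 h RT detection.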
In experiment [7] the target is Mitogen-activated protein kinase 10 (Mus musculus) (UniProt Q61831). Kind of experiment: JNK3 AlphaScreen Assay (AID 530).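 Also: kinase came from lysate of stimulated human HepG2 cells; signal reports phosphorylation of biotinylated GST-cJun 1-79 at Ser73 with 10 µM ATP; % is scaled to controls: 0 for no effect and ±100 for the full control effect.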 To be noted: JNK3 lysate, c-Jun phosphorylation; series mostly up to 57.1 µM. An outline of the steps:
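Pre-activated (IL-1β/TNFα) JNK3 in HepG2 lysates phosphorylates biotin-GST-cJun(1-79), 10 uM ATP; anti-phospho-cJun(Ser73) AlphaScreen read at room temperature, pH 7.6 Tris buffer. Compounds pre-incubated 15 min as titrations.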
In general terms: Bead proximity is the source of the signal in Alpha formats.

For experiment [8], the target named is Cytochrome P450 3A4 (Homo sapiens) (UniProt P08684). Kind of experiment: qHTS Assay for Inhibitors and Substrates of Cytochrome P450 3A4 (AID 884; active = well fitted curve in the direction sought with a large enough effect; an effect the other way counts as inactive or inconclusive; also: potency is read from the fitted curve at half-maximal effect; nearly all actives have a fitted effect of over 50% in size). To be noted: recombinant CYP3A4, Luciferin-PPXE luminescence; series mostly up to 57.1 µM. An outline of the steps: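 20 nM human CYP3A4 with 25 uM Luciferin-PPXE (at KM) in 200 mM KPO4, preincubated 10 min with compound; NADPH regeneration started a 60 min RT reaction. Luciferin detected by luminescence, normalized to 57 uM ketoconazole as full inhibition.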

Experiment [9] has the same target. Kind of experiment: qHTS Assay for Activators of Cytochrome P450 3A4 (AID 885; active = well fitted curve in the direction sought with a large enough effect; an effect the other way counts as inactive or inconclusive; also: nearly all actives have a fitted effect of over 65% in size). To be noted: recombinant CYP3A4, Luciferin-PPXE luminescence, 60 min; series mostly up to 57.1 µM. An outline of the steps: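 Signal was normalized against complete inhibition by 57 uM ketoconazole. The reaction used 20nM CYP3A4 with 25uM Luciferin-PPXE, 10-min compound preincubation and a 60-min NADPH-supported step at RT.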
For orientation: In qHTS, concentration-response curves come from the screen itself.

Experiment [10] in a line: qHTS Assay for Lipid Storage Modulators (AID 1519; calls by dose curve). To be noted: Drosophila S3 cells, BODIPY lipid droplet/cell ratio, laser cytometry, cells loaded with oleic acid; for activity change, negative = inhibition: at 57.5 µM (top of the series). An outline of the steps:
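Cells seeded at 5,000 per well were treated with compounds over a concentration series and loaded with oleic acid (400 uM, as added). Lipid droplet fluorescence (488 nm excitation, 500-530 nm channel) was read by laser-scanning cytometry and normalized to 20 uM Triacsin C.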

A short description of experiment [11]: Stat Signaling Pathway (AID 446).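 Also: ME-180 cervical cancer cells given 40 pM IL-6 alongside compound; SIE-controlled beta-lactamase reporter measured as 460/530 nm FRET emission ratio; % is scaled to controls: 0 for no effect and ±100 for the full control effect.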 To be noted: ME-180 SIE beta-lactamase reporter, IL-6 stimulated, 5 h; at 7.69 µM (top of the series) unless noted. An outline of the steps:
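Reporter line: ME-180 cervical carcinoma, SIE-beta-lactamase. Treatment: compound with 40 pM IL-6, 5 hrs, 37 C, in low-serum OPTI-MEM with 10 mM HEPES pH 7.3. Detection: 460/530 nm fluorescence.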

In experiment [12] the target is 3',5'-cyclic-AMP phosphodiesterase 4B (Homo sapiens) (UniProt Q07343). Kind of experiment: qHTS Assay for Inhibitors of PDE-IV (AID 607; active = well fitted activation curve with a large enough effect in the main read-out, with a control signal flat, not every such curve was filed as active; also: % of control where 0% means no effect). To be noted: HEK293 ACTOne CNG channel cells, membrane potential fluorescence; series mostly up to 22.9 µM. An outline of the steps:
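Cell-based read-out of cAMP via a modified cyclic nucleotide-gated channel and membrane potential dye (535/590 nm) in HEK293 cells expressing PDE4 endogenously. Compounds tested up to 22.9 uM final; 100 uM RO 20-1724 reference.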

The nature of experiment [13]: Confirmation and Secondary Assay for Modulators of Hemoglobin Beta Chain Splicing at IVS2 705 locus (AID 930; active = well fitted curve in the direction sought with a large enough effect; an effect the other way counts as inactive or inconclusive;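 also: HeLa cells stably expressing the EGFP-705 splicing reporter; GFP fluorescence per well restored by corrected splicing of the IVS2-705 intron in EGFP; % of control where 0% means no effect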). To be noted: HeLa EGFP-705 splicing reporter, GFP fluorescence, 48 h; series mostly up to 38.3 µM. An outline of the steps:
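HeLa EGFP-705 reporter; 500 cells/well, o/n 37C 5% CO2; cpd 2 d; 488 ex/500-520 em laser scan; total peak GFP intensity/well. Ref: 500 nM […] antisense PNA.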

Experiment [14] addresses Ubiquitin carboxyl-terminal hydrolase 1 (Homo sapiens) (UniProt O94782). Kind of experiment: Inhibitors of USP1/UAF1: Pilot qHTS (AID 504865; active = well fitted curve in the direction sought with a large enough effect; an effect the other way counts as inactive or inconclusive;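 also: rhodamine fluorescence freed from ubiquitin-rhodamine substrate followed over time; top concentration of the series differs between compounds; % is scaled to controls: 0 for no effect and ±100 for the full control effect; nearly all actives have a fitted effect of over 35% in size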). Conditions: purified USP1/UAF1, Ub-rhodamine cleavage fluorescence; series mostly up to 54.9 µM. An outline of the steps:
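Deubiquitinase activity followed as kinetic rhodamine fluorescence release from 150 nM Ub-Rho. 1 nM USP1/UAF1 with compound, after 15 min room-temperature preincubation, in HEPES pH 7.8 buffer containing TCEP, EDTA, BSA and Tween-20.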

The target of experiment [15] is Cytochrome P450 2D6 (Homo sapiens) (UniProt P10635). Kind of experiment: qHTS Assay for Inhibitors and Substrates of Cytochrome P450 2D6 (AID 891; active = well fitted curve in the direction sought with a large enough effect; an effect the other way counts as inactive or inconclusive; also: potency is read from the fitted curve at half-maximal effect; nearly all actives have a fitted effect of over 60% in size). To be noted: recombinant CYP2D6, luciferin-ME EGE luminescence; series mostly up to 57.1 µM. An outline of the steps:
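Human CYP2D6 (5 nM) with 30 uM Luciferin-ME EGE (at Km) in 100 mM KPO4, compound preincubated 10 min, then NADPH regeneration system for 60 min at room temperature. Luciferin read by luminescence; normalized to 1.43 uM quinidine.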

Where [16] appears, read: measured here: cell count channel max response.
[17] abbreviates: measured here: lipid channel max response.

Records with an inconclusive call do not appear. The source made the active and inactive calls. Unless noted, calls follow the shape of the dose curve; as a rule, active = well fitted curve in either direction with a large enough effect (not every such curve was filed as active); inconclusive = small, poorly fitted or top-dose-only effect, or another doubt; inactive = flat fitted curve, though single readings scatter.

Sequence of Glucocorticoid receptor (Homo sapiens) (P04150 whole entry, looked up, the tested form may be a part): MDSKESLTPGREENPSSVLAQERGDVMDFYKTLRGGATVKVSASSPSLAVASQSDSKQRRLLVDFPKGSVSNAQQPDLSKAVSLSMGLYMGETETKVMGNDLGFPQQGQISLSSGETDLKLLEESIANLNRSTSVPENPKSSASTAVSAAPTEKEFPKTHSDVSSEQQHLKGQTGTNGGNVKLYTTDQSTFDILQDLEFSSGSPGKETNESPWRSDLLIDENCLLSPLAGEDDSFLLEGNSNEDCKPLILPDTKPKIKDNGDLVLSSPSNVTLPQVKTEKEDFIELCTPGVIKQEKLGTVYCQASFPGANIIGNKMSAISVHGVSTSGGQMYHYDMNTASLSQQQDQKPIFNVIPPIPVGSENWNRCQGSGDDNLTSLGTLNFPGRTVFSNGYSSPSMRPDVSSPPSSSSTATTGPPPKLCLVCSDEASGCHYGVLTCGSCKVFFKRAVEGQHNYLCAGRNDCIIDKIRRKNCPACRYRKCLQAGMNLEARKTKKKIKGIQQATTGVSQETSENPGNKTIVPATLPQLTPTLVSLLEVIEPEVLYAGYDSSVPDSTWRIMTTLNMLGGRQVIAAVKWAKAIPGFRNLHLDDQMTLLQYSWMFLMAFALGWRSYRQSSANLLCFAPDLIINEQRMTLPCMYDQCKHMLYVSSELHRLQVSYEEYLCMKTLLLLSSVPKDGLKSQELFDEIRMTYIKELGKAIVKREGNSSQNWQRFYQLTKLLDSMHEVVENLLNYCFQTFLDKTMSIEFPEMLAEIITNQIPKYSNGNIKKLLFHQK
Sequence of Cytochrome P450 3A4 (Homo sapiens) (P08684 whole entry, looked up): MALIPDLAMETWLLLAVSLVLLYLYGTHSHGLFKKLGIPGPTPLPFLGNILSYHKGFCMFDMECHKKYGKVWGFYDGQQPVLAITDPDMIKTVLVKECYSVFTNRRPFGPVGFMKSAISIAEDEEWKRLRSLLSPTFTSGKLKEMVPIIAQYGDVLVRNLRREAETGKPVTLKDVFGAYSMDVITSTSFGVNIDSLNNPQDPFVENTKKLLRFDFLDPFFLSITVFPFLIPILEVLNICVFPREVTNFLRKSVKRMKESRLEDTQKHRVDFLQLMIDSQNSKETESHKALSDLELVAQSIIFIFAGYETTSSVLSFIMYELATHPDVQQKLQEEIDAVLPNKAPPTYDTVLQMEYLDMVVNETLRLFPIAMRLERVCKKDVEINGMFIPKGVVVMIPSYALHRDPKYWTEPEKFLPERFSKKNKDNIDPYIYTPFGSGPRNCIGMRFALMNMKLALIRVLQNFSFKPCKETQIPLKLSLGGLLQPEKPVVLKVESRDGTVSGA
Sequence of Cytochrome P450 1A2 (Homo sapiens) (P05177 whole entry, looked up): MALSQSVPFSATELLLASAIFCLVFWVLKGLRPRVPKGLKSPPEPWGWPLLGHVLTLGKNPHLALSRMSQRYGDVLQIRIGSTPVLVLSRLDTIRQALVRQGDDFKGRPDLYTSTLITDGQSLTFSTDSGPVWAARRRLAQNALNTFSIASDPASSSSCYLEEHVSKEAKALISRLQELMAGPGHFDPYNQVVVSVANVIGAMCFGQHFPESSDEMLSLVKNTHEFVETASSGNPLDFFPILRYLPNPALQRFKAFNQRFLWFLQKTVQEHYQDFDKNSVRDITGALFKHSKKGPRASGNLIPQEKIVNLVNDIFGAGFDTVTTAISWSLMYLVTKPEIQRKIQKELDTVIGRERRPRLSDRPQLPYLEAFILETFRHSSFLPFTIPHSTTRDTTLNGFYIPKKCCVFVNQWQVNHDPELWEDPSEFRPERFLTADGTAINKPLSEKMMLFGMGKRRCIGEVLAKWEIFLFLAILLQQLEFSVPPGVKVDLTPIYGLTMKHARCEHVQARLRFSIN
Sequence of 3',5'-cyclic-AMP phosphodiesterase 4B (Homo sapiens) (Q07343 whole entry, looked up): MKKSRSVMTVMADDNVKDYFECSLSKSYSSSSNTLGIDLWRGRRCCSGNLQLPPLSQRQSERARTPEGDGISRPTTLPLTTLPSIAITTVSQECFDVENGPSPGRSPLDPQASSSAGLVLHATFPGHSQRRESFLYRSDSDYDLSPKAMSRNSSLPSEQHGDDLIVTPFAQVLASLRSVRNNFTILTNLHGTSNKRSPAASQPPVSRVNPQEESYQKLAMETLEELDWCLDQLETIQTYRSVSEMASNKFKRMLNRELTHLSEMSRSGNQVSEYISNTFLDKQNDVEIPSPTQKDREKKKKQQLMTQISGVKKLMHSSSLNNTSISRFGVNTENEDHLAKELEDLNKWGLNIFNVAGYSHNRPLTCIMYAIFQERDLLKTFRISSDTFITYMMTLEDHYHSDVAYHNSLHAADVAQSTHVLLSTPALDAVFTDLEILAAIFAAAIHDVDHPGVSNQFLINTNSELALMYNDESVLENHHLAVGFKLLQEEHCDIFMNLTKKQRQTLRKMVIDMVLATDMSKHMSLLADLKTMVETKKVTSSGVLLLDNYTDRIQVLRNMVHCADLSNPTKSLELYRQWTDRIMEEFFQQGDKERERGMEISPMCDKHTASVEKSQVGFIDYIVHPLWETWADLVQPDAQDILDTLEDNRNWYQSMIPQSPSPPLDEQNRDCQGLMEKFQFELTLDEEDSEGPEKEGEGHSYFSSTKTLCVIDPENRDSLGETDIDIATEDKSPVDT
Sequence of Lysosomal acid glucosylceramidase (Homo sapiens) (P04062 whole entry, looked up): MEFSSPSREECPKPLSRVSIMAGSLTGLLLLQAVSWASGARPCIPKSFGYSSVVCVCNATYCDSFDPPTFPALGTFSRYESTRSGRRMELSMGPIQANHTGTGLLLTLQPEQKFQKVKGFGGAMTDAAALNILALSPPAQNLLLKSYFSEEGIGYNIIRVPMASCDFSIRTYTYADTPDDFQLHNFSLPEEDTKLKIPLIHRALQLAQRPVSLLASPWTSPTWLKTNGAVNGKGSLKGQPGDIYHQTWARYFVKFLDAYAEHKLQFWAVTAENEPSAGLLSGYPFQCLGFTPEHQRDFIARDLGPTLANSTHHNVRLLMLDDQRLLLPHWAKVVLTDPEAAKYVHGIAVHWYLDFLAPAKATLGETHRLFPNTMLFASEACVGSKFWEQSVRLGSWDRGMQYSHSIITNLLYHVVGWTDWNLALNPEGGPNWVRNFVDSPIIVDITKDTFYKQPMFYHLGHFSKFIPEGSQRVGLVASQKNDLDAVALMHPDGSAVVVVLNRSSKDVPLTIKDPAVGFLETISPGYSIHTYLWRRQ
Sequence of Ubiquitin carboxyl-terminal hydrolase 1 (Homo sapiens) (O94782 whole entry, looked up): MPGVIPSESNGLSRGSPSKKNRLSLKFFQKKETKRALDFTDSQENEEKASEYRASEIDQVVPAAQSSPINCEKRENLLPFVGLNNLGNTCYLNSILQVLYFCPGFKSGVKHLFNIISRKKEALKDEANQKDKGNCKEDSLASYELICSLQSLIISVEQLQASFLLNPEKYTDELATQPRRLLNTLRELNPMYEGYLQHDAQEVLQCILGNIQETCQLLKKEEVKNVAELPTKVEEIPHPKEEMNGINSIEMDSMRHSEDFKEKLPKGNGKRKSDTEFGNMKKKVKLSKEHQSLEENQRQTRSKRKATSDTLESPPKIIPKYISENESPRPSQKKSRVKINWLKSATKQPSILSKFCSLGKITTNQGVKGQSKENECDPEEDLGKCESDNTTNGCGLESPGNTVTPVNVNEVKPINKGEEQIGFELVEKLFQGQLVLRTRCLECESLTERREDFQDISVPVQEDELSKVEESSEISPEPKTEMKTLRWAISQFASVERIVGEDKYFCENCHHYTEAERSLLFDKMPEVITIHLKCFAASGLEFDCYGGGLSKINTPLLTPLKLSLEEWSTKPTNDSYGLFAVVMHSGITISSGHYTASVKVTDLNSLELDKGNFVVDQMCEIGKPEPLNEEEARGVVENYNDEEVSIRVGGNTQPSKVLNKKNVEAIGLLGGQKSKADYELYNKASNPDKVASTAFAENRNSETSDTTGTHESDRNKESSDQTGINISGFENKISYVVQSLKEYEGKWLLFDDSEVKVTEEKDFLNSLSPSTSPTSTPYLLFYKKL
Sequence of Cytochrome P450 2D6 (Homo sapiens) (P10635 whole entry, looked up): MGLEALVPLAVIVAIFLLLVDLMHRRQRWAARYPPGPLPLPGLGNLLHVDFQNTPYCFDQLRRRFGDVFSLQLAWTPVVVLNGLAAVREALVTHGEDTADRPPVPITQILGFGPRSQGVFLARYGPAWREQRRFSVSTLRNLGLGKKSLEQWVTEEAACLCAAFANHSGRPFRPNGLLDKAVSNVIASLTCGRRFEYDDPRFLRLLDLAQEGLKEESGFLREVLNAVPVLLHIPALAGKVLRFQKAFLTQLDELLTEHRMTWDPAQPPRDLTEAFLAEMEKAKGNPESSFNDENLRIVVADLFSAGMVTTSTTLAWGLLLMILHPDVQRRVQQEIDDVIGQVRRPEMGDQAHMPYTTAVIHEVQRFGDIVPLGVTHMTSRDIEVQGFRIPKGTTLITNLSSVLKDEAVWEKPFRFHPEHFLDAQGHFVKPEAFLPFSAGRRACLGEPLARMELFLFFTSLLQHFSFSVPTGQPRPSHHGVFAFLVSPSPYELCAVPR

`COc1ccc(Oc2ncc3nc(-c4cc(F)cc(F)c4)c(=O)n(C)c3n2)cc1`: the Potency in experiment [1] was > 11.4 µM (inactive); in experiment [3] it was 3.16 µM (active); in experiment [5], > 9.22 µM (inactive); in experiment [6] it was > 46 µM (inactive); in experiment [8], 5.01 µM (active). Also, the activity change, negative = inhibition in experiment [2] is 18.9% (inactive); in experiment [4], -15.3% (inactive); in [10], -5.54% (inactive). Also, the Potency result in experiment [7] and in experiment [9] was “inactive” throughout. The max response in experiment [10] (setting [16]) is 13.4%; in experiment [10] (setting [17]), -2.06%.

With `COc1ccc2[nH]cc(CCNc3ncnc4ccc(-c5ccccc5CN(C)C)cc34)c2c1`, the Potency in [1] is > 11.4 µM (inactive); in [5], > 46 µM (inactive); in [6], > 46 µM (inactive); in experiment [8] it was 1.58 µM (active). The activity change, negative = inhibition in experiment [2] is -1.42% (inactive); in experiment [4], -18.9% (inactive); in [10], 7.35% (inactive). In addition, in experiment [11], the activity, negative = inhibition was 0.00328% (inactive). Further, the Potency result in [7], in experiment [12] and in [14] was “inactive” each time. Besides, in [13], the molecule was classed as inactive. Besides, the max response in experiment [10] (setting [16]) was -2.58%; in [10] (setting [17]), 5.15%.

Turning to `CN1CCN(c2ncc3ncc(=O)n(Cc4cccs4)c3n2)CC1`, the Potency in [1] is > 11.4 µM (inactive); in [3] it was 3.98 µM (active); in [5], > 9.22 µM (inactive); in experiment [6] it was > 46 µM (inactive). The figures for the activity change, negative = inhibition in experiment [2] and in [10] were -18.1% (inactive) and 4.27% (inactive), respectively. Further, the activity, negative = inhibition in experiment [11] is -10.9% (inactive). The Potency entry in experiment [7], in experiment [12] and in [9] was “inactive” each time. Also, the results for the max response in [10] (setting [16]) and in experiment [10] (setting [17]) were 26.8% and 33.1%, respectively.

Take `COc1ccccc1CN1CCC2(CC1)CCN(S(=O)(=O)c1ccccc1)CC2`: the results for the Potency in experiment [1], in experiment [6] and in experiment [15] were > 11.4 µM (inactive), > 46 µM (inactive) and 0.158 µM (active), respectively. In addition, the activity change, negative = inhibition is -0.16% (inactive) in experiment [2] and 0.93% (inactive) in experiment [10]. Also, the Potency result in experiment [3], in experiment [7] and in [12] was “inactive” in each case. Also, the activity, negative = inhibition in experiment [11] is 5.45% (inactive). Besides, the values for the max response in [10] (setting [16]) and in [10] (setting [17]) were 19% and 23.6%, respectively.

On to `c1ccc(-c2ccc(N3CC[C@@]4(CCCNC4)C3)cc2)cc1`, for which the Potency in experiment [1] was > 11.4 µM (inactive); in [3] it was 12.6 µM (active); in experiment [6] it was > 46 µM (inactive). In addition, the activity change, negative = inhibition in experiment [2] is 16.6% (inactive); in experiment [4], 10.5% (inactive); in [10] it was 4.33% (inactive). The Potency result in [7] and in [12] was “inactive” each time. Also, the max response amounted to 9.08% in experiment [10] (setting [16]) and 15.2% in experiment [10] (setting [17]).

On to `COc1ccc(C(=O)N2CCC3(CCCN(C(=O)Nc4cccc(C#N)c4)C3)CC2)cc1`, for which the Potency in experiment [1] was > 11.4 µM (inactive); in [3], 15.8 µM (active); in experiment [6] it was > 46 µM (inactive); in experiment [8], 6.31 µM (active). Besides, the activity change, negative = inhibition is -23.2% (inactive) in [2], -8.43% (inactive) in [4] and 3.86% (inactive) in [10]. Besides, the activity, negative = inhibition in experiment [11] was 8.74% (inactive). For the same molecule, the Potency result in [7] and in experiment [9] was “inactive” in each case. Further, the max response was found to be 0.951% in [10] (setting [16]) and 7.45% in experiment [10] (setting [17]).

As for `CC(C)CN1CC[C@@]2(CCCN(C(=O)c3cc(C(F)(F)F)cc(C(F)(F)F)c3)C2)C1`, the figures for the Potency in experiment [1], in experiment [3] and in [6] were > 11.4 µM (inactive), 25.1 µM (active) and > 46 µM (inactive), respectively. Further, the activity change, negative = inhibition in experiment [2] was -5.91% (inactive); in experiment [10], 1.55% (inactive). Moreover, in experiment [11], the activity, negative = inhibition is 11.2% (inactive). Besides, the Potency entry in experiment [7], in experiment [12] and in [9] was “inactive” throughout. The max response in experiment [10] (setting [16]) was found to be 13.4%; in experiment [10] (setting [17]), 17.5%.
